Consider eleven compounds from PubChem BioAssay.

Active and inactive are the calls of the source.

Assay [1] is described as follows: binders of probe aFSTL3 on microarray, primary screen, stem cell growth factor project, biochemical, small-molecule microarray, fluorescence 635/667 (AID 1064).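 Further: measures binding of the biotinylated anti-FSTL3 antibody to printed compounds.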 The following applies: higher = more signal.
Assay [2] in a line: binders from COS7 lysate, DM2A8 probe, primary screen, torsin A project, cell lysate, small-molecule microarray, fluorescence 635/667 (AID 1065). The following applies: higher = more signal, COS7 lysate expressing mutant human TOR1A.
A short description of assay [3]: binders of probe aFGF2 on microarray, primary screen, stem cell growth factor project, biochemical, small-molecule microarray, fluorescence 635/667 (AID 1067).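 Further: measures binding of biotinylated aFGF2 protein to printed compounds on slides; z-score merges feature fluorescence and signal-to-noise across triplicate slides.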 The following applies: higher = more signal.
A short description of assay [4]: binders of probe aFGF10 on microarray, primary screen, stem cell growth factor project, biochemical, small-molecule microarray, fluorescence 635/667 (AID 1071).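 Further: score merges 667 nm spot intensity and signal to noise from triplicate slides.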 The settings on record: higher = more signal.
The target in assay [5] is Neurogenic locus notch homolog protein 2 (Homo sapiens) (UniProt Q04721). In words: Notch2 binders on small-molecule microarrays, primary screen, biochemical, small-molecule microarray, 635 nm fluorescence, stem cell growth factors (AID 1073). The following applies: Notch2 binding, higher = more signal.
Chain of Neurogenic locus notch homolog protein 2 (Homo sapiens) (Q04721 whole entry, looked up, canonical isoform): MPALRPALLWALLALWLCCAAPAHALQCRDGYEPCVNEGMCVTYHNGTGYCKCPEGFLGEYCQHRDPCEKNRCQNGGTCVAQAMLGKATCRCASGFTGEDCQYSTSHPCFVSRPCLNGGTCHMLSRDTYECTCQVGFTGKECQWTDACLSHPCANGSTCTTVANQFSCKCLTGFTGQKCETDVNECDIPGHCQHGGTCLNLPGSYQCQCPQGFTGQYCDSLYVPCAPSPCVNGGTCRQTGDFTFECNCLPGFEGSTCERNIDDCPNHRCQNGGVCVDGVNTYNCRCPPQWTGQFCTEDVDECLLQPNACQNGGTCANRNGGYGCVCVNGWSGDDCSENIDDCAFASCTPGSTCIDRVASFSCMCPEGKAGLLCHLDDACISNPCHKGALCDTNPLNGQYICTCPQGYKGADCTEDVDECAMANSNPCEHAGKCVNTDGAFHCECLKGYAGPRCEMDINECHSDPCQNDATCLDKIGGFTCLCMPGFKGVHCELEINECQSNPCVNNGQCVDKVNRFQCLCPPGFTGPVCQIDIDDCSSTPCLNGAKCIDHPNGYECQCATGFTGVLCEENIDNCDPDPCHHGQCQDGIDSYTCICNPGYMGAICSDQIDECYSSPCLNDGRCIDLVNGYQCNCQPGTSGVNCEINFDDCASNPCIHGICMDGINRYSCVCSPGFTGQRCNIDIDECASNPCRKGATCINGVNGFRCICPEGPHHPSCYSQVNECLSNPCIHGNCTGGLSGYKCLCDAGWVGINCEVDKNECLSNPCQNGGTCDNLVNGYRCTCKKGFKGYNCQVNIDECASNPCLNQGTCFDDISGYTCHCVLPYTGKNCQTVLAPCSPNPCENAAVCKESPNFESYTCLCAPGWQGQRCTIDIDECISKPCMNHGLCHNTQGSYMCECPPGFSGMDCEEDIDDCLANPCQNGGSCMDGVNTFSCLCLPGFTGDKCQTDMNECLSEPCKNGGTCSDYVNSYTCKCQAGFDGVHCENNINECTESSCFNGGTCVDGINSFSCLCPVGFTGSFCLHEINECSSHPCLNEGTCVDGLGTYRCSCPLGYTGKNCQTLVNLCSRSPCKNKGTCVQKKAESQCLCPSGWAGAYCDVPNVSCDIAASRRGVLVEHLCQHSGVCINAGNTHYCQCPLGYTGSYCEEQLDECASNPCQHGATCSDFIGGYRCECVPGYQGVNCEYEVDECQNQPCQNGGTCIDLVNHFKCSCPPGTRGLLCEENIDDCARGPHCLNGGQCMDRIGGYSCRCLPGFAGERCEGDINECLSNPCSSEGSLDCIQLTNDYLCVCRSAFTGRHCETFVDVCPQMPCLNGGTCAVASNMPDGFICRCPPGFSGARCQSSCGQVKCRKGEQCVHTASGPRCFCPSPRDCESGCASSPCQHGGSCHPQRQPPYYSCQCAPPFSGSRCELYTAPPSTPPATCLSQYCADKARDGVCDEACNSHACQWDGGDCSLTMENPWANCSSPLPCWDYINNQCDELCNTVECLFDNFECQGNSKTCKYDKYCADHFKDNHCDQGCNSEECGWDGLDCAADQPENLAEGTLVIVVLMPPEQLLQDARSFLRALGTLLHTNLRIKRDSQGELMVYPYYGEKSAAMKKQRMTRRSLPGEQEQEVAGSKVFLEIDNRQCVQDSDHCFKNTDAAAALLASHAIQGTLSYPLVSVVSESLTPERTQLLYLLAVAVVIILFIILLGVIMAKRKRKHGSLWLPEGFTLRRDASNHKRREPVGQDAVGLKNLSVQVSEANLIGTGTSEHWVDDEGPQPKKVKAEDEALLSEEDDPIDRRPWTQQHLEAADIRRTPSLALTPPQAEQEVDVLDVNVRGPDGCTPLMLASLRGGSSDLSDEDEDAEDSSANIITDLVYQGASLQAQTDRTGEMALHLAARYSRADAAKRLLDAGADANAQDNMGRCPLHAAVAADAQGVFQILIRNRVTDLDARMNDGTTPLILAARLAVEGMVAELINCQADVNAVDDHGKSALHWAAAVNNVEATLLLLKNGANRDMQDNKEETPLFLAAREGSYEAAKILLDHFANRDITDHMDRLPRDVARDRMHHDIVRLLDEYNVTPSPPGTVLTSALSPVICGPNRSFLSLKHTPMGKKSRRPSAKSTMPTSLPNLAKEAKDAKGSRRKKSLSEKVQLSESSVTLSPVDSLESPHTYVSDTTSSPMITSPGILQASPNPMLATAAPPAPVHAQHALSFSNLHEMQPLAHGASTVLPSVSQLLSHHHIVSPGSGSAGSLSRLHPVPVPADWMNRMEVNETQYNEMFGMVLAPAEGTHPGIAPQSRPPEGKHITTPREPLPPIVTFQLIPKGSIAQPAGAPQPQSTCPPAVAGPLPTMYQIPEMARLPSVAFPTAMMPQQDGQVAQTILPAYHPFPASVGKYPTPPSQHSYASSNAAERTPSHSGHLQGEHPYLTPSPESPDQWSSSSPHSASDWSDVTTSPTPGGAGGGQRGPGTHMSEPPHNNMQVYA
The target of assay [6] is Pro-neuregulin-1, membrane-bound isoform (Homo sapiens) (UniProt Q02297). In words: NRG1 binders on small-molecule microarrays, primary screen, psychiatric disease protein project, biochemical, small-molecule microarray, fluorescence 635/667 (AID 1075).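 Further: score combines 667 nm spot fluorescence with signal to noise.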 The following applies: NRG1 binding, 635 nm fluorescence, higher = more signal.
Chain of Pro-neuregulin-1, membrane-bound isoform (Homo sapiens) (Q02297 whole entry, looked up, the tested form may be a part, canonical isoform): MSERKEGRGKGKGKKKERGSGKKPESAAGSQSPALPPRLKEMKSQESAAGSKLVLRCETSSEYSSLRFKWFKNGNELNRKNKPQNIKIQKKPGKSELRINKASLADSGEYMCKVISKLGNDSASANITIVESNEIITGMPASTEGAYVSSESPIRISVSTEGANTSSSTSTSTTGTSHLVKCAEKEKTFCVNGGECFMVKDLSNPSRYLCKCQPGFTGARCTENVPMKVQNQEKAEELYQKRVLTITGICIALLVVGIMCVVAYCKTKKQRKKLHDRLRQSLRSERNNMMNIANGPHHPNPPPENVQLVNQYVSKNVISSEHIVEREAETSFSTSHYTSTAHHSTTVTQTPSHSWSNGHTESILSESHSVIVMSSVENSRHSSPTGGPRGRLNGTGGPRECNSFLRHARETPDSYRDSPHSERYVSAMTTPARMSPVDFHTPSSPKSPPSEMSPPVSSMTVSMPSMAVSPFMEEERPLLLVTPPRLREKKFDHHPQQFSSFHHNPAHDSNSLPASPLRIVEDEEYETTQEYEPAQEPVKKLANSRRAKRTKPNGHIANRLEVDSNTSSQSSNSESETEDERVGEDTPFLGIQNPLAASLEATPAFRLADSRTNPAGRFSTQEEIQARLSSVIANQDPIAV
Assay [7] has as its system Neuregulin-1 EGF-like domain. In words: binders of neuregulin-1 EGF-like domain, primary screen, biochemical, small-molecule microarray, 635 nm fluorescence (AID 1081).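 Further: binding of the protein to compounds printed on small-molecule microarray slides.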 The following applies: small-molecule microarray binding, higher = more signal.
The nature of assay [8]: FRG1 promoter luciferase signal modulators, primary screen, FRG1 inhibition for FSHD, cell-based, C2C12 myotubes, firefly/Renilla luciferase, luminescence (AID 1084). The settings on record: higher = more signal, called active from +8 up or from −8 down.
Assay [9] in a line: binders of probe aFST on microarray, primary screen, stem cell growth factor project, biochemical, small-molecule microarray, fluorescence 635/667 (AID 1086).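 Further: score merges 667 nm fluorescence with signal-to-noise of each printed compound spot.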 The following applies: higher = more signal.
Assay [10] is described as follows: binders of probe aHhip on microarray, primary screen, stem cell growth factor project, biochemical, small-molecule microarray, fluorescence 635/667 (AID 1087).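 Further: score merges spot fluorescence at 667nm with spot signal to noise ratio.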 The following applies: higher = more signal.

For `CC(CO)N1C(=O)[C@@H]2[C@H]3C(=O)OCC=C[C@H]3OC23C=CCN(C(C)(C)C)C(=O)[C@@H]13` (stereo not given in full), the composite z-score in assay [1] was -0.279; in assay [2], 0.261; in [3], -0.128; in assay [4], 0.337; in [5], -0.175; in assay [6], -0.305. Moreover, the composite z-score in assay [7] was 1.51; in assay [9], -0.415; in [10] it was -0.0618. Further, the z-score in assay [8] is 1.76 (inactive).
As for `C=C(C(=O)CC[C@@H](OC(C)=O)c1ccc(CO)o1)C(C)C`, the composite z-score was -0.0468 in [1]; -0.0472 in assay [2]; -0.08 in assay [3]; 0.114 in assay [4]; 0.17 in assay [5]; -0.116 in assay [6]. Also, the composite z-score in assay [7] was 0.0816; in [9], -0.105; in assay [10], 0.0749. Moreover, the z-score in assay [8] was 0.776 (inactive).
For the compound `CN(C)CCCCNC(=O)[C@@H]1C[C@@H]2C(=O)N[C@@H](Cc3ccccc3)C(=O)N2[C@@H]1c1cccc(OCCO)c1`, the composite z-score in [1] is -0.185; in assay [2] it was 0.971; in assay [3], 0.0281; in [4], 0.645; in assay [5] it was -0.729; in assay [6] it was 0.382. Further, the composite z-score in assay [7] amounted to 0.905; in assay [9], 0.218; in [10] it was 0.0524. Also, the z-score in [8] is 3.35 (inactive).
Regarding `CC(C)N1C(=O)C[C@@](C(=O)NCCCN(C)C)(c2ccc([N+](=O)[O-])cc2)[C@H]1c1ccc(CO)cc1`, the composite z-score in [1] was -0.153; in assay [2], -0.351; in [3] it was -0.0328; in [4], 0.589; in assay [5], -0.072; in assay [6], 0.454. Besides, the composite z-score was -0.412 in assay [7], 0.27 in assay [9] and -0.409 in [10]. Also, the z-score in [8] is -0.0382 (inactive).
Consider `COCCOC(=O)N1C(=O)[C@@]2(c3cc(C#CC4=CCCCC4)ccc31)[C@H](C(=O)N1CCCCCCC1)[C@H]1C(=O)O[C@H](c3ccccc3)[C@H](c3ccccc3)N1[C@@H]2c1ccc(O)cc1`, for which the composite z-score in assay [1] was 0.804; in assay [2] it was 0.0395; in assay [3] it was -0.0226; in assay [4], 0.119; in assay [5] it was 0.464; in assay [6] it was -0.215. Moreover, the composite z-score is 1.14 in assay [7], 0.409 in assay [9] and -0.31 in assay [10]. For the same compound, the z-score in assay [8] was -0.472 (inactive).
`OCCCC1=CC(c2ccc(CN3CCCC3)cc2)N(Cc2sc3ccccc3c2Cl)CC1` (stereo not given): the composite z-score is 1.46 in assay [1]; 0.41 in [2]; -0.221 in [3]; 0.828 in [4]; 0.72 in assay [5]; 0.65 in [6]. For the same compound, the figures for the composite z-score in assay [7], in [9] and in assay [10] were 1.27, 0.0562 and 0.535, respectively. For the same compound, in assay [8], the z-score is -0.475 (inactive).
On to `COc1ccc(CCNC(=O)[C@@H]2c3ccccc3C(=O)N(Cc3cc(C(F)(F)F)cc(C(F)(F)F)c3)[C@H]2c2ccc(CO)cc2)cc1`, for which the composite z-score in assay [1] is 0.0967; in [2] it was -0.138; in [3], -0.123; in [4] it was -0.0803; in assay [5], -0.181; in assay [6], 0.568. The composite z-score was 0.993 in assay [7], -0.135 in assay [9] and -0.236 in assay [10]. Also, the z-score in assay [8] is -0.188 (inactive).
Turning to `O=C1O[C@H](c2ccccc2)[C@H](c2ccccc2)N2[C@H]1[C@@H](C(=O)Nc1nc3ccccc3s1)[C@]1(C(=O)Nc3ccccc31)[C@H]2c1ccc(OCCO)cc1`, the composite z-score in assay [1] is -0.401; in assay [2], 0.292; in assay [3], -0.0734; in assay [4] it was 0.452; in assay [5], 1.31; in [6] it was 1.29. Also, the figures for the composite z-score in assay [7], in assay [9] and in assay [10] were 1.11, 0.778 and 0.0854, respectively. The z-score in assay [8] is 3.35 (inactive).
In the case of `Cc1ccc(S[C@]2(C(=O)O)CC(=O)N(C3Cc4ccccc4C3)[C@@H]2c2ccc(CO)cc2)cc1`, the composite z-score was 0.377 in assay [1]; 0.477 in assay [2]; 0.0015 in assay [3]; -0.179 in [4]; -0.267 in assay [5]; 0.915 in assay [6]. In addition, the composite z-score in [7] is 0.184; in assay [9], -0.117; in [10] it was -0.134. Moreover, in assay [8], the z-score was 0.177 (inactive).
With `CCC(CC)C(O)C1C=CC2C(=O)N(c3ccccc3)C(=O)C2N1Nc1ccc(C(C)C)cc1` (stereo not given), the composite z-score was 0.251 in assay [1]; -0.207 in assay [2]; 0.0495 in assay [3]; 0.687 in [4]; 1.64 in assay [5]; 1.23 in assay [6]. For the same compound, the composite z-score was 1.28 in assay [7], 1.21 in [9] and -0.195 in [10]. In addition, the z-score in [8] is -0.963 (inactive).
On to `C=CCC(OC(C)=O)[C@@H]1[C@@H](N(Cc2cccc3ccccc23)C(=O)Cc2ccc(F)cc2)c2cc(OCCCO)ccc2N1C(=O)c1ccc2ccccc2n1` (stereo not given in full), for which the composite z-score was 0.258 in assay [1]; -0.0938 in assay [2]; 0.0631 in [3]; 0.0908 in [4]; 0.179 in [5]; 0.0429 in [6]. Moreover, the figures for the composite z-score in [7], in [9] and in assay [10] were -0.429, 0.382 and 0.347, respectively. Also, the z-score in assay [8] is -1.11 (inactive).
